For 103 compounds, Potency results are on record in PubChem BioAssay AID504832 (National Center for Advancing Translational Sciences (NCATS), 2011).

Out of some 310,000 compounds screened, about 18,000 (5.8%) were called active. Inconclusive results (about 22%) are left out. Calls come from the whole dose curve; as a rule, active = well fitted inhibition curve with a large enough effect; inconclusive = small, poorly fitted or top-dose-only effect, or another doubt; inactive = no such curve, though single readings can be large or run the other way. Shown is part of a subset that was picked to be rich in actives. A call without a number means that no potency is given here.
Potency is the fitted concentration of half-maximal effect.

This assay can be described thus: Primary qHTS for delayed death inhibitors of the malarial parasite plastid, 48 hour incubation. The settings on record: P. falciparum luciferase growth in erythrocytes; series mostly up to 28.7 µM. In short, it runs like this: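 Luminescence readout; reporter = integrated firefly luciferase in P. falciparum. RBC culture at 2% hematocrit, 0.1% parasitemia final, 37 C/5% CO2; decreased signal taken as growth inhibition.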
In general terms: qHTS replaces the single test concentration by a dilution series.
As to `C=CCn1c(=NC(=O)c2cccs2)sc2cc(NC(C)=O)ccc21`, the Potency result is “inactive”.

On to `COc1ccc(OC)c(NC(=O)c2cccc(S(=O)(=O)N3CCN(C(C)=O)CC3)c2)c1`, for which the Potency result was “inactive”.

Consider `Cn1c(-c2ccccc2)c[n+]2c1CCCCC2`, for which the Potency entry is “inactive”.

Consider `O=C1C=C(c2cccc(Br)c2)C[C@@H](c2ccc(F)cc2)C1`, for which the Potency was 2.94 µM (active).

With `O=c1c2c(-c3ccccc3)ccnc2[nH]n1-c1ccccc1`, the Potency result was “inactive”.

Consider `CC(C)(C)NC(=O)C(c1ccco1)N(Cc1ccc2c(c1)OCO2)C(=O)Cn1nnc2ccccc21` (stereo not drawn), for which the Potency was 8.28 µM (active).

Turning to `COc1ccc(OC)c(NC(=O)C2CCCN2S(=O)(=O)c2cccc3nsnc23)c1` (stereo not drawn), the Potency result is “inactive”.

For `COc1ccc(OCC(=O)Nc2cc(C)c(Cl)cc2OC)c([N+](=O)[O-])c1`, the Potency result is “inactive”.

Take `COc1cccc(N2C(=O)C3CCCN3C2c2ccc(F)cc2)c1` (stereo not drawn): the Potency was 10.4 µM (active).

As for `COc1ccccc1NC(=O)C(C)OC(=O)c1ccc(-n2cnnn2)cc1` (stereo not drawn), the Potency result was “inactive”.

Consider `CCC(NC(=O)C1CCCC1)c1ccc(C)cc1` (stereo not drawn), for which the Potency entry is “inactive”.

For `NC(=O)CSc1nnc(NC(=O)c2ccc(Br)o2)s1`, the Potency entry was “inactive”.

In the case of `COc1ccc(Nc2ncc(C(=O)N3CCN(c4ccccc4OC)CC3)c3ccccc23)cc1`, the Potency was 11.7 µM (active).

Turning to `O=C(C(c1ccccc1)c1ccccc1)N1CCN(CC(O)COc2ccccc2)CC1` (stereo not drawn), the Potency is 10.4 µM (active).

For `COC(=O)c1ccc(NC(=O)CSc2nnc(C3CC3)n2C)cc1`, the Potency entry was “inactive”.

Consider `COc1ccc(N2C(=O)C(O)C2c2ccc(C)cc2)cc1` (stereo not drawn), for which the Potency result is “inactive”.

In the case of `CCN(CC(=O)Nc1ccc(NC(C)=O)cc1)C(=O)CSC(=S)N1CCCC1`, the Potency entry is “inactive”.

`O=C(Nc1ccc(Cl)cc1)c1cccc(OC(=S)N2CCOCC2)c1`: the Potency result was “inactive”.

For the compound `Cc1ccc(-c2noc(-c3ccccc3C(=O)NCC3CCCO3)n2)cc1` (stereo not drawn), the Potency entry is “inactive”.

`COc1ccc(N(CC(=O)NCC2CCCO2)C(=O)CCC(=O)Nc2nccs2)c(OC)c1` (stereo not drawn): the Potency result is “inactive”.

As to `N#Cc1c(-c2ccccc2)nc(SCc2ccc([N+](=O)[O-])cc2)[nH]c1=O`, the Potency entry was “inactive”.

On to `O=S(=O)(NC1CC1)c1ccc(Cl)cc1`, for which the Potency entry was “inactive”.

Take `CC1c2nc3ccccc3n2C(CC(=O)NCCCN2CCOCC2)C(=O)N1Cc1ccccc1` (stereo not drawn): the Potency result is “inactive”.

As for `O=C1CCCC2=C1C(c1ccccc1)n1c(s/c(=C/c3cccc(F)c3)c1=O)=N2` (stereo not drawn), the Potency entry is “inactive”.

As for `CCN(CC)c1ccc([N+](=O)[O-])c2cccnc12`, the Potency entry was “inactive”.

For the compound `COc1ccc(C(=O)Cc2cnn(-c3ccccc3)c2)c(O)c1`, the Potency entry was “inactive”.

As for `O=C(Nc1sc2c(c1C(=O)O)CCC2)c1ccccc1F`, the Potency result was “inactive”.

`COc1ccc(Cn2c(-c3ccc(Cl)cc3)c[n+]3ccccc23)cc1`: the Potency is 0.522 µM (active).

With `COc1ccc(N(CC(=O)Nc2ccc(C)cc2C)S(=O)(=O)c2ccccc2[N+](=O)[O-])c(OC)c1`, the Potency is 9.28 µM (active).

`N#C/C(=C(/O)Cc1cccc2ccccc12)c1nc2ccccc2s1`: the Potency entry is “inactive”.

For the compound `COc1ccc(NC(=O)CC2SC(N3CCCCC3)=NC2=O)cc1OC` (stereo not drawn), the Potency entry is “inactive”.

For the compound `S=C(NCCc1ccccc1)N1CCCCC1`, the Potency result was “inactive”.

Turning to `O=C(CCNS(=O)(=O)c1ccc(Br)cc1)NCC1CCCO1` (stereo not drawn), the Potency entry was “inactive”.

As for `O=C1Nc2cc(C(=O)N3CCN(c4ccc(F)cc4)CC3)ccc2NC1CSCc1cccc(F)c1` (stereo not drawn), the Potency entry is “inactive”.

Turning to `O=C(Nc1ccccc1C(=O)N1CCCCC1)c1ccco1`, the Potency result is “inactive”.

Take `Clc1ccc(N/N=C/c2cccs2)nn1`: the Potency entry is “inactive”.

Turning to `CN(Cc1ccccc1Cl)C(=O)C1CCC(=O)N(CCc2cccc(F)c2)C1` (stereo not drawn), the Potency entry is “inactive”.

For the compound `COC(=O)CN1C(=O)[C@H]2[C@@H](/C=C/c3ccccc3)N3C(=O)CN(Cc4ccccc4)C(=O)[C@@]3(Cc3ccccc3)[C@H]2C1=O`, the Potency entry is “inactive”.

Turning to `CCOc1ccccc1NC(=O)CCS(=O)(=O)c1cccc2nsnc12`, the Potency result was “inactive”.

As for `O=C(NCc1ccccc1)c1onc(CSc2nc3ccccc3[nH]2)c1C(=O)NCc1ccccc1`, the Potency was 1.17 µM (active).

In the case of `O=C(Cc1ccc(-c2ccccc2)cc1)NC(c1ccccc1)c1ccccc1`, the Potency is 13.1 µM (active).

For the compound `O=C(Nc1ccccc1)N1CCC(C(=O)N2CCN(Cc3ccccc3)CC2)CC1`, the Potency result was “inactive”.

As for `CCN(CC(=O)Nc1c(F)cccc1F)C(=O)c1ccc(S(=O)(=O)N2CCCCC2)cc1`, the Potency entry was “inactive”.

For `O=C(CC1NCCNC1=O)Nc1ccc(Oc2ccccc2)cc1` (stereo not drawn), the Potency result was “inactive”.

In the case of `CSc1ccccc1NC(=O)COC(=O)CCCOc1ccc(C)cc1`, the Potency result was “inactive”.

`O=C(O)C1CSC(c2cccnc2)N1` (stereo not drawn): the Potency entry is “inactive”.

For `CCCCNC(=O)Cn1nc(C)c(S(=O)(=O)N2CCOCC2)c1C`, the Potency result is “inactive”.

`Cc1cc(Cl)ccc1C(=O)C1CCCN(C(=O)c2nonc2C)C1` (stereo not drawn): the Potency entry was “inactive”.

For `CCc1cc2c(NC(Cc3ccccc3)C(=O)O)ncnc2s1` (stereo not drawn), the Potency result was “inactive”.

For `CC12CCC(C(=O)N3CCN(c4ncccn4)CC3)(c3nc4ccccc4nc31)C2(C)C` (stereo not drawn), the Potency was 11.7 µM (active).

As to `COc1cc(NS(=O)(=O)c2ccc(NC(=O)c3ccc([N+](=O)[O-])cc3)cc2)ncn1`, the Potency result is “inactive”.

`COCCNC(=O)CN(Cc1ccco1)C(=O)CCC(=O)Nc1nccs1`: the Potency entry is “inactive”.

Consider `N#Cc1cccc(OC(=O)c2ccc3c(=O)n4c(nc3c2)CCC4)c1`, for which the Potency result is “inactive”.

As for `COC(=O)C1=C(O)/C(=C/c2ccc(OCC(=O)Nc3ccccc3)cc2)N=C1C`, the Potency entry is “inactive”.

As to `CCc1nc2nc(C)c(NS(=O)(=O)c3ccc4c(c3)CCCC4)c(=O)n2[nH]1`, the Potency entry is “inactive”.

For `COc1ccc(/C=C/C(=O)c2ccc(NS(=O)(=O)c3ccc(C)cc3)cc2)cc1O`, the Potency is 14.7 µM (active).

Consider `CC(=O)Cn1cnc2c(cnn2-c2ccccc2)c1=O`, for which the Potency result was “inactive”.

For the compound `COc1cccc(CNn2cn[nH]c2=S)c1OCc1ccccc1`, the Potency was 10.4 µM (active).

As for `Cc1ccc(C(c2nnnn2C(C)(C)C)N2CCc3ccccc3C2)cc1` (stereo not drawn), the Potency result is “inactive”.

For `COc1ccccc1N(C)S(=O)(=O)c1ccc(Cl)c(C(=O)N2CCC(C(N)=O)CC2)c1`, the Potency entry was “inactive”.

For `Cc1ccc(N(C(=O)c2snc(C(N)=O)c2N)C(C(=O)NCC2CCCO2)c2c[nH]c3ccccc23)cc1` (stereo not drawn), the Potency was 7.38 µM (active).

For the compound `CCN1CCN(c2c(Cl)cccc2NC(=O)c2ccc(Br)o2)CC1`, the Potency entry was “inactive”.

Regarding `CC(=O)c1ccc(S(=O)(=O)NCCC(=O)N2CCN(c3ccccn3)CC2)cc1`, the Potency result was “inactive”.

As to `c1ccc(Cc2ccc(OCCn3ccnc3)cc2)cc1`, the Potency was 9.28 µM (active).

Turning to `O=C(CNC(=O)c1ccc(F)cc1)c1ccccc1`, the Potency entry is “inactive”.

In the case of `COC(=O)C(C)Oc1ccc2c(-c3cccc([N+](=O)[O-])c3)cc(=O)oc2c1` (stereo not drawn), the Potency entry was “inactive”.

Turning to `COc1ccc(N(CCC(=O)NCCc2ccccc2)S(=O)(=O)c2ccc(C)cc2C)cc1`, the Potency result was “inactive”.

Take `Cc1cccc(-n2c(SCC(=O)Nc3cccc(S(=O)(=O)NC4=NCCCCC4)c3)nc3ccccc3c2=O)c1C`: the Potency is 13.1 µM (active).

For `O=[N+]([O-])c1ccc(N2CCN(c3ccc(F)cc3)CC2)cn1`, the Potency entry was “inactive”.

As for `Cc1ccc(S(=O)(=O)N2CCN(C(=O)COC(=O)c3c(C)cc(C)cc3C)CC2)c(C)c1`, the Potency is 14.7 µM (active).

In the case of `CSc1ccc(S(=O)(=O)N2CCC(C(=O)NCc3ccncc3)CC2)cc1`, the Potency entry was “inactive”.

On to `CCCc1cc(=O)oc2c(C)c(OCC(=O)NCc3ccccn3)ccc12`, for which the Potency result was “inactive”.

For `O=S(=O)(c1ccccc1)N1CCC(c2ccccc2)CC1`, the Potency entry was “inactive”.

Regarding `O=c1[nH]cnc(O)c1C(c1ccc(F)cc1)c1c(O)nc[nH]c1=O`, the Potency result is “inactive”.

Take `CN(CCc1cnn(C)c1)Cc1cn(C)nc1-c1ccccc1F`: the Potency entry was “inactive”.

For the compound `CCOc1cc(N2CCOCC2)c(OCC)cc1NC(=O)COc1cccc2cccnc12`, the Potency was 3.29 µM (active).

In the case of `COc1ccc2c(C)c(CCC(=O)NC3CC3)c(=O)oc2c1C`, the Potency result is “inactive”.

`CCc1cccc(C)c1NC(=O)COC(=O)CNC(=O)c1cccs1`: the Potency result was “inactive”.

`Cc1cccc(NS(=O)(=O)c2ccc([N+](=O)[O-])cc2)n1`: the Potency entry is “inactive”.

As to `CCCc1ccc(C(=O)COC(=O)CN2C(=O)NC3(CCCCC3C)C2=O)cc1` (stereo not drawn), the Potency result was “inactive”.

On to `COc1ccc(C2NC(=O)N(C)C(C)=C2[N+](=O)[O-])cc1` (stereo not drawn), for which the Potency entry was “inactive”.

`Cc1ccc(S(=O)(=O)CC(=O)Nc2nnc(C)s2)cc1`: the Potency entry is “inactive”.

`C=CCN1CCN(C(=O)CCCc2ccccc2)CC1`: the Potency result was “inactive”.

On to `COc1cc(C(=O)NCC2(c3ccccc3)CCCC2)ccc1OC(C)C`, for which the Potency was 14.7 µM (active).

On to `Cc1ccc(/C=N/NC(=O)C2=NNC(c3ccccc3)(c3ccccc3)C2)c(O)c1`, for which the Potency is 4.15 µM (active).

`O=C1c2cccc3cccc(c23)C(=O)N1CCCCCc1n[nH]c(=S)o1`: the Potency result was “inactive”.

For the compound `O=C(NCCc1ccccc1)C1CCC(Cn2c(=O)c3ccccc3n(Cc3cccnc3)c2=O)CC1` (stereo not drawn), the Potency is 11.7 µM (active).

For the compound `COc1cc2c(cc1NC(=O)COC(=O)/C=C/c1ccccc1)oc1ccccc12`, the Potency entry is “inactive”.

Turning to `O=C(CCCCCn1c(=S)[nH]c2ccsc2c1=O)NC1CCCCC1`, the Potency entry is “inactive”.

Turning to `O=C(Cc1ccc(Cl)cc1)NC(=S)Nc1ccccc1O`, the Potency entry is “inactive”.

Regarding `Cn1c(=O)c(=O)n(C)c2cc(S(=O)(=O)CCC(=O)N3CCCCC3)ccc21`, the Potency result was “inactive”.

Regarding `Cc1ccc(C)c(S(=O)(=O)N2CCN(CC(=O)Nc3ccc([N+](=O)[O-])cc3)CC2)c1`, the Potency entry is “inactive”.

`O=C(NNS(=O)(=O)c1ccc([N+](=O)[O-])cc1)C1CCCCC1`: the Potency result was “inactive”.

For `CCOc1cc(C2/C(=C(/O)c3ccc(S(=O)(=O)N4CCCCC4)cc3)C(=O)C(=O)N2CCOC)ccc1O` (stereo not drawn), the Potency result is “inactive”.

Consider `CC(C)(C)c1ccc(C(CC(=O)O)NS(=O)(=O)Cc2ccccc2)cc1` (stereo not drawn), for which the Potency result was “inactive”.

As for `COc1ccccc1C(=O)NC(=S)NC12CC3CC(CC(C3)C1)C2`, the Potency result was “inactive”.

For `O=C(COC(=O)C1CCN(S(=O)(=O)c2ccc3c(c2)OCCO3)CC1)Nc1ccccc1OC(F)F`, the Potency result is “inactive”.

In the case of `O=S(=O)(Nc1ccccc1Cl)c1cccc2nsnc12`, the Potency result is “inactive”.

For `CC1(C)Cc2c(sc(NC(=O)C(=O)N3CCOCC3)c2C#N)CO1`, the Potency entry is “inactive”.

On to `C/C(=N/NC(=O)c1ccn(C)n1)c1ccncc1`, for which the Potency entry was “inactive”.

For the compound `Cc1ccc(-c2nnc(SCC(=O)N/N=C/c3cccs3)n2-c2ccc(C)cc2)cc1`, the Potency entry was “inactive”.

`CCOc1ccc(NC(=O)c2ccc(NC(=O)C3CCCO3)cc2)cc1` (stereo not drawn): the Potency entry was “inactive”.

For `O=C1Nc2ccccc2/C1=C/c1ccnc2ccccc12`, the Potency result is “inactive”.
